From ChEMBL document CHEMBL3988442, “University of Dundee, Small-Polar-MMV Screening Library” (2021)
In all, about 38,000 compounds went through this assay and about 1,200 (3.2%) showed an effect of 50% or more. The median lay at about -58%. This is one part of a sample in which strong results are shown more often than they occur.

System: Plasmodium falciparum
Assay: Calibr Malaria Delayed Death Assay SOP
Type: functional, organism-based
Set-up: scale not given: in the data most compounds retested in dose-response had high values
Conditions: concentration 4.99e-06 (unit not given; other assays of the set use mol/L)

SMILES | Percent Effect [%]
CCn1c(C2CCN(C(=O)c3cc(CC(C)C)no3)CC2)nn(C)c1=O | -42.91
Cc1cccc2c1OCCCC2NCc1nnc2n1CCCCC2 (centres undefined) | -75.07
I.c1ccc(Sc2ccc3c(c2)OCO3)c(CNC2=NCCN2)c1 | 83.34
COc1ccc(CNCC2CCN(CCO)CC2)cc1F | 57.05
CC(C)C(NC(=O)NCCNc1ncccn1)c1cccs1 (centres undefined) | -40.63
Cc1ccoc1C(=O)N1CCCC(CNS(C)(=O)=O)C1 (centres undefined) | -23.43
COc1ccc(CCN2CCCC(CN(C)Cc3ccc(C)o3)C2)cc1 (centres undefined) | -48.89
COc1ncc(-c2cc(NC3CCCC3)nc3[nH]ccc23)c(OC)n1 | 74.29
Cc1nc(CN2CCC3(CC2)C(=O)N(C)CCN3C)cs1.O=C(O)C(F)(F)F.O=C(O)C(F)(F)F.O=C(O)C(F)(F)F | -106.3
FC1(F)CCN(Cc2ccccn2)CC12CCN(c1cnccn1)C2.O=C(O)C(F)(F)F.O=C(O)C(F)(F)F.O=C(O)C(F)(F)F (centres undefined) | 16.91
CS(=O)(=O)N1C[C@@H]2CC[C@H](C1)N(C/C=C/c1ccc(F)cc1)C2 | -47.28
CCc1cccc(N2CCC(NC(=O)c3ccco3)CC2)c1 | 59.23
O=C(C1CNCCO1)N1CCC(c2cc(N3CCCC3)ncn2)CC1 (centres undefined) | -72.24
CN(C)C(=O)c1nn(C)c2c1CN(Cc1ccoc1)C2 | -66.64
Cc1cccc(C2(NCCCS(C)(=O)=O)CCCC2)c1 | 88.41
CN(C)C(=O)CC1CC2(CCN(Cc3ccco3)CC2)c2ccccc21.O=C(O)C(F)(F)F (centres undefined) | 24.78
Cc1cccc(CN2CCC(NS(C)(=O)=O)CC2)n1 | -83.22
CC1CN(c2ncccc2C(=O)Nc2cccc3c2CCCC3)CCN1 (centres undefined) | 10.16
CCC(C)NC(=O)c1cccc(CNCc2csc(C(C)C)n2)c1 (centres undefined) | 46.44
O=C(NCc1ccon1)N1CCC(n2ccc(C(F)(F)F)n2)CC1 | -25.88
Cc1nnc(SCc2cccc(F)c2)n1CC(N)=O | -112.6
CCc1c(-c2ccccc2)nc2c(c(C)c(C)n2CCN(C)C)c1N | 66.32
CCN1CC2(CC1=O)CN(C(=O)c1ccco1)CCN(C(=O)C(C)C)C2 (centres undefined) | -62.73
Cc1cnc(-n2cnnc2)c(-c2cccc3c2CCNC3)c1 | -33.7
Cc1c(C)c(C)c2[nH]c(-c3cn(C4CCNCC4)nn3)nc2c1C | 30.06

SMILES | Percent Effect [%]
CC(C)n1ccnc1C1CCN(Cc2ccc(Cl)c(F)c2)CC1 | 33.02
Cc1ccc(CN2C[C@@H](c3ccccc3)[C@@]3(CCNC3=O)C2)o1 | -6.391
COc1cccc(CN2CC[C@H](c3nnc(C)o3)C2)c1 | -103.2
Fc1ccccc1OCCN1CCCCC1Cn1cncn1 (centres undefined) | -107.8
Cc1cccnc1CNCC1(O)CCCN(CC(C)(C)C)C1=O (centres undefined) | -8.334
Cc1cc(C2CCCN2CC(=O)N(CCC#N)c2ccccc2F)on1 (centres undefined) | -128.3
CCOCCCNCc1cc2c(C)cc(C)cc2n2c(=O)n(C)nc12 | -70.5
CCNc1ccnc(NC2CCN(CC(N)=O)CC2)n1 | -56.83
CCc1nc(CN(C)C2CCN(CCCOc3ccccc3)C2)no1 (centres undefined) | -2.481
COc1ccccc1C1CC(=O)Nc2c1c(=O)[nH]n2C(C)C (centres undefined) | -127.8
CN(C)C(=O)CN1CCOCC2(CCN(c3ncc(F)cn3)CC2)C1.O=C(O)C(F)(F)F | -87.82
Cc1cnc(C(=O)N2CCCC(n3cccn3)C2)cn1 (centres undefined) | -66.69
CN(C)c1ncc(CNC(=O)Nc2ccccc2C(F)(F)F)n1C | -113.2
CC(C)C(=O)Nc1ccc2c(c1)ncn2CC(=O)NCCN(C)C | -104.6
CCCn1nccc1C(=O)Nc1nc(C)c(C)s1 | -95.22
O=C(C(CNCc1cccs1)c1ccccc1)N1CCOCC1 (centres undefined) | 4.238
Cc1n[nH]cc1CNC(=O)Nc1cccc(OCC(F)(F)F)c1 | -36.62
c1[nH]c(CC2CCCC2)nc1CN1CCCC2(CCOC2)C1 (centres undefined) | 81.53
Cn1nc2c(cc1=O)CN(Cc1nc(N)c3ccccc3n1)CC2 | -169.7
CN(Cc1cccnc1)[C@@H]1CN(Cc2nccn2C)[C@@H]2CCCO[C@H]12.O=C(O)C(F)(F)F.O=C(O)C(F)(F)F.O=C(O)C(F)(F)F.O=C(O)C(F)(F)F | -14.02
CN(C)c1ccccc1CN1CCCCC1CNS(C)(=O)=O (centres undefined) | 58.92
NC1(C(=O)NCC2CCCN(Cc3ccccc3F)C2)CCCC1 (centres undefined) | 85.42
Cc1ccc(N2CCc3sc(C(=O)NCCN4CCCC4)cc32)nn1 | -55.34
CN1CCN(C)C2(CCN(Cc3ccc(C4CCCCO4)o3)CC2)C1 (centres undefined) | -149.2
